Test results from PubChem BioAssay AID2685 (National Center for Advancing Translational Sciences (NCATS), 2010).
Where “and” joins values, the source holds several entries; their conditions need not be identical. Equal values may be shown once. Among all 320,000 compounds or so, about 2,100 (0.66%) were called active. About 53% were inconclusive and are not listed. Calls follow the shape of the dose curve; as a rule, active = well fitted inhibition curve with a large enough effect in the signal ratio, with a control signal flat (not every such curve was filed as active); inconclusive = small, poorly fitted or top-dose-only effect, or effect the other way, or a change in a side signal; inactive = flat fitted curve, though single readings scatter; the % refers to the signal ratio. This excerpt belongs to a sample that is enriched for actives.
Potency is read from the fitted curve at half-maximal effect.

Assay: qHTS Assay for Lipid Storage Modulators in Drosophila S3 Cells;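 as to cell number change: cells counted by Cell Tracker Red CMTPX staining in the red channel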
Conditions: BODIPY lipid droplet fluorescence, 18-24 h, cells fed with added oleic acid; cell number change: measured here: cell count max response; series mostly up to 46.1 µM
In short: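 Laser-scanning cytometry quantifies lipid droplet accumulation (500–530 nm total intensity; droplet/cell object ratio) in oleic acid-fed (400 uM added) Drosophila S3 cells treated with a concentration series. 20 uM Triacsin C defined 100% inhibition.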
With `CC1(c2ccccc2)CC(c2ccccc2)=Nc2ccccc2N1` (centres undefined) the Potency was “inactive” and the cell number change was 1.92%.
In the case of `O=C(Nc1nc2ccccc2[nH]1)c1ccc(OC(F)F)cc1`, the Potency is reported as “inactive” and the cell number change is reported as -15.1%.
In the case of `CSCC[C@H](NC(=O)COc1ccc(Cl)cc1)C(=O)N1CCC2(CC1)NCCc1[nH]cnc12`, the Potency is reported as “inactive”.
For `O=C(NCC1CCCO1)c1ccc2c(c1)C(=O)N(C1CCCCC1)C2=O` (centres undefined), the Potency was “inactive” and the cell number change was 2.66%.
In the case of `Cc1csc(NC(=O)c2ccc(Cn3nc(C)c(Br)c3C)o2)n1`, the Potency is reported as 7.31 µM (active) and the cell number change is reported as -7.94%.
In the case of `O=C(COC(=O)CNC(=O)c1ccco1)Nc1ccc(Cl)cn1`, the Potency is reported as “inactive”.
For `CC(=O)Nc1ccc(S(=O)(=O)N(C#N)c2nc(N(C)C)nc(N(C)C)n2)cc1`, the Potency was “inactive” and the cell number change was -23%.
In the case of `O=C(NCCCO)/C(=C\c1cn(-c2ccccc2)nc1-c1cccnc1)NC(=O)c1ccccc1`, the Potency is reported as “inactive” and the cell number change is reported as 19.4%.
In the case of `O=C(c1ccc(CS(=O)c2cccc(Cl)c2)o1)N1CCOCC1` (centres undefined), the Potency is reported as “inactive” and the cell number change is reported as -42.8%.
With `O=C(CS(=O)(=O)Cc1ccccc1)NCc1ccco1` the Potency was “inactive” and the cell number change was -5.74%.
In the case of `COc1cccc(NC(=O)C(=O)NCCC2CCCCN2S(=O)(=O)c2ccccc2)c1` (centres undefined), the Potency is reported as 9.2 µM (active) and the cell number change is reported as -3.85%.
For `CCOC(=O)N1CCN(S(=O)(=O)c2ccc(C)c(C)c2)CC1`, the Potency was “inactive”.
For `COc1ccc([N+](=O)[O-])cc1NCC(=O)Nc1cc(S(=O)(=O)N2CCCCC2)ccc1C`, the Potency was 16.4 µM (active) and the cell number change was -23.1%.
For `O=C1C(=Cc2cccs2)C(=O)c2ccccc21`, the Potency was 18.4 µM (active) and the cell number change was -7.62%.
For `Cc1cccc(-c2ccc3ncnc(N(C)Cc4ccco4)c3c2)c1`, the Potency was “inactive” and the cell number change was -20.6%.
In the case of `Cc1ccc(C(=O)c2c(NC(=O)c3cccnc3)sc3c2CCCC3)cc1`, the Potency is reported as “inactive” and the cell number change is reported as 17.7%.
With `CCN1CCc2nc(NC(=O)C(c3ccccc3)c3ccccc3)sc2C1` the Potency was 20.6 µM (active) and the cell number change was -8.16%.
In the case of `COc1ccc(-c2cc(=O)oc3c(C)c(OCC(=O)N(C)C)ccc23)cc1`, the Potency is reported as “inactive”.
For `O=c1c(Cl)c2oc3ccccc3nc-2c2ccccc12`, the Potency was 11.6 µM (active) and the cell number change was 13.2%.
With `Cc1ccn(CC(=O)N2CCCC(N3CCN(c4cccc(Cl)c4)CC3)C2)n1` (centres undefined) the Potency was “inactive” and the cell number change was 14.6%.
With `CCCCCCCC(=O)NN1CCOCC1` the Potency was “inactive” and the cell number change was 12.9%.
For `COc1ccc(OCC(=O)NCCc2c[nH]c3ccccc23)cc1`, the Potency was “inactive” and the cell number change was -0.0954%.
In the case of `O=C(C1CC1)N1CCN(c2ccc(O)cc2)CC1`, the Potency is reported as “inactive” and the cell number change is reported as 22.2%.
For `S=c1[nH]nc(-c2ccncc2)n1/N=C/c1cccc2ccccc12`, the Potency was “inactive” and the cell number change was 15.5%.
With `CN(C)c1ccc(/C=C2\SC(=O)N(CC(O)Cn3c4ccccc4c4ccccc43)C2=O)cc1` (centres undefined) the Potency was “inactive” and the cell number change was 1.42%.
For `COc1ccc(-n2c(/C=C(\C)O)nc(=O)c3c(C)cc(C)nc32)cc1`, the Potency was “inactive”.
For `COc1ccccc1N(C)S(=O)(=O)c1ccc(C(=O)O)cc1`, the Potency was “inactive” and the cell number change was -4.33%.
In the case of `O=C(O)c1oc2ccc(Br)cc2c1-n1cccc1`, the Potency is reported as “inactive”.
With `COc1ccc(NC(=O)C2CCCN2C(=O)NCc2ccccc2)cc1OC` (centres undefined) the Potency was “inactive” and the cell number change was 1.64%.
With `Cc1ccc(Nc2cc(C)nc(-c3ccccc3)n2)cc1` the Potency was “inactive”.
In the case of `Cc1ccc(-c2nnn(CC(=O)O)n2)cc1`, the Potency is reported as “inactive”.
With `CCn1c(SCc2nc3sc(C(=O)O)c(C)c3c(=O)[nH]2)nc2ccccc21` the Potency was 20.6 µM (active).
In the case of `CCC1CN(C(=O)N2CCC(C(=O)NCCc3ccc(OC)c(OC)c3)CC2)c2ccccc2O1` (centres undefined), the Potency is reported as “inactive” and the cell number change is reported as 5.9%.
With `CC1CCN(C(=O)CN(Cc2ccc(F)cc2)S(C)(=O)=O)CC1` the Potency was “inactive” and the cell number change was -15.4%.
For `CC(C)[C@H](NC(=O)c1ccco1)C(=O)NCc1ccccc1`, the Potency was “inactive” and the cell number change was 17.1%.
With `COc1ccc(NC(=S)Nc2ccccc2)cc1` the Potency was “inactive” and the cell number change was 1.43% and -1.32%.
With `CC(C)(C)NC(=O)NC(=O)COC(=O)C1=COCCO1` the Potency was “inactive” and the cell number change was -19.1%.
In the case of `COc1ccc(N2CCN(CCCNC(=O)CN3C(=O)COc4ccccc43)CC2)cc1`, the Potency is reported as “inactive” and the cell number change is reported as -22.1%.
In the case of `COc1cccc(NC(=O)c2ccc3nc(C)sc3c2)c1`, the Potency is reported as “inactive” and the cell number change is reported as 0.275%.
In the case of `COc1ccc(-c2nc(CS(=O)(=O)CC(=O)NCc3ccccc3Br)c(C)o2)cc1`, the Potency is reported as “inactive” and the cell number change is reported as 11.5%.
For `O=C(Nc1ccccc1Cl)c1ccccc1`, the Potency was “inactive” and the cell number change was 0.403%.
For `N=c1oc2ccc(Br)cc2cc1C(=O)NC1CCCCCC1`, the Potency was “inactive” and the cell number change was -5.41%.
With `Cn1cccc1C(=O)NC(=O)COC(=O)CC12CC3CC(CC(Br)(C3)C1)C2` the Potency was 7.31 µM (active) and the cell number change was 2.25%.
For `O=C(CN1C(=O)/C(=C/c2ccc(F)cc2)SC1=S)NC1CCS(=O)(=O)C1` (centres undefined), the Potency was “inactive” and the cell number change was -19.3%.
With `COc1cccc(NC(=O)CCNS(=O)(=O)c2ccc3c(c2)CC(C)N3C(=O)C2CC2)c1` (centres undefined) the Potency was “inactive” and the cell number change was 4.78%.
With `Cc1nc(N)nc(Nc2ccc(Cl)cc2)c1Br` the Potency was “inactive” and the cell number change was 17.2%.
For `CCCc1cc(=O)oc2cc(OCC(=O)N3C[C@H]4C[C@@H](C3)c3cccc(=O)n3C4)c(Cl)cc12`, the Potency was “inactive” and the cell number change was 3.02%.
In the case of `CC(=O)NC(c1ccccc1)c1c(O)ccc2ccccc12` (centres undefined), the Potency is reported as “inactive” and the cell number change is reported as 0.433%.
For `O=C(COC(=O)c1ccc(OC(F)F)cc1)NCCNC(=O)COC(=O)c1ccc(OC(F)F)cc1`, the Potency was “inactive” and the cell number change was -4.4%.
In the case of `CC(=O)NS(=O)(=O)c1ccccc1`, the Potency is reported as “inactive” and the cell number change is reported as -6.94%.
For `Cc1sc2ncnc(N=Nc3c(O)[nH]c4ccccc34)c2c1C`, the Potency was 20.6 µM (active) and the cell number change was -22%.
With `Cc1ccc(C(=O)NCc2cccnc2)o1` the Potency was “inactive” and the cell number change was -7.92%.
With `Cc1cc(C)nc(OC(C(=O)O)C(OCC(C)C)(c2ccccc2)c2ccccc2)n1` (centres undefined) the Potency was 29.1 µM (active) and the cell number change was -23.5%.
In the case of `O=C(CSc1ncnc2sccc12)Nc1ccc(S(=O)(=O)N2CCOCC2)cc1`, the Potency is reported as 14.6 µM (active) and the cell number change is reported as 4.37%.
With `Cc1cc(C)c2c(N)c(C(=O)NC3CC3)sc2n1` the Potency was “inactive” and the cell number change was 14.6%.
In the case of `COc1ccc(N2C(=O)NC(NC(=O)C(C)(C)C)(C(F)(F)F)C2=O)cc1` (centres undefined), the Potency is reported as “inactive” and the cell number change is reported as -16.8%.
With `Cc1ccc(OCc2cc(C(=O)N(C)Cc3cnn(-c4ccccc4C)c3)no2)cn1` the Potency was 23.1 µM (active) and the cell number change was -11.8%.
In the case of `Cc1noc(C)c1COc1ccc(C(=O)N(C)CCOc2ccccc2)cc1`, the Potency is reported as 8.2 µM (active) and the cell number change is reported as -18.6%.
For `CC1(C(=O)OCc2cc(=O)n3cc(Br)ccc3n2)CC1(Cl)Cl` (centres undefined), the Potency was “inactive” and the cell number change was 20.1%.
